In PubChem BioAssay (Tox21) one finds Potency data, which are given here for 19 molecules.

Test [1] in a line: qHTS assay to identify small molecule antagonists of the thyroid receptor (TR) signaling pathway - cell viability counter screen (AID 743064). Also: nearly all actives have a fitted effect of over 50% in size. Also: potency is read from the fitted curve at half-maximal effect. The essentials:
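Fluorescence from CellTiter-Fluor, added after 23.5 h exposure at 37 °C, reported viability of GH3.TRE-Luc cells co-treated with compound and 1 nM T3. Measured in the same wells as the luciferase TR readout.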

A short description of test [2]: qHTS assay to identify small molecule antagonists of the thyroid receptor (TR) signaling pathway (AID 743065). Also: nearly all actives have a fitted effect of over 55% in size. Also: potency is read from the fitted curve at half-maximal effect. Put shortly:
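GH3.TRE-Luc rat pituitary cells carrying two TR response elements driving luciferase were plated for 4 h, given compound plus 1 nM T3 (final), and incubated 23.5 h at 37 C. ONE-Glo luminescence measured reporter inhibition; CellTiter-Fluor fluorescence tracked cytotoxicity.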

Test [3] relates to thyroid hormone receptor (rat, GH3 cells). Briefly: qHTS assay to identify small molecule agonists of the thyroid receptor (TR) signaling pathway (AID 743066; calls by dose curve).
The target of test [4] is Estrogen receptor (Homo sapiens) (UniProt P03372). Put plainly: qHTS assay to identify small molecule antagonists of the estrogen receptor alpha (ER-alpha) signaling pathway (AID 743069; active = well fitted curve in the direction sought with a large enough effect in the signal ratio in the repeat runs, not every such curve was filed as active; inconclusive = weak or mixed curves, or effect the other way; inactive = no such curve, though single readings can be large or run the other way; the % refers to the signal ratio; also: potency is read from the fitted curve at half-maximal effect). The essentials:
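A 17beta-estradiol challenge was applied right after compound transfer to ER-alpha-UAS-bla HEK293 cells previously kept in charcoal-stripped serum. Plates stood 18 hr at 37C and 5% CO2; fluorescence was read following 2 hr FRET substrate loading at room temperature.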

Test [5] has the same target. Briefly: qHTS assay to identify small molecule agonists of the estrogen receptor alpha (ER-alpha) signaling pathway (AID 743075; calls by dose curve;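 also: HEK293 GripTite cells with ER-alpha and UAS-driven beta-lactamase reporter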; also: potency is read from the fitted curve at half-maximal effect).
Test [6] has the same target. Briefly: qHTS assay to identify small molecule agonists of the estrogen receptor alpha (ER-alpha) signaling pathway using the BG1 cell line (AID 743079). Also: nearly all actives have a fitted effect of over 20% in size. Also: potency is read from the fitted curve at half-maximal effect. As to conditions: BG1Luc4E2 cells, ERE-luciferase agonist, 22 h; activation: at 70.3 µM (top of the series).
A short description of test [7]: qHTS assay to identify small molecule antagonists of the estrogen receptor alpha (ER-alpha) signaling pathway using the BG1 cell line (AID 743080; calls by dose curve;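 also: BG1 cells stimulated with 17beta-estradiol alongside compound; nearly all actives have a fitted effect of over 25% in size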; also: potency is read from the fitted curve at half-maximal effect). Put shortly: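 Luciferase inhibition measured with ONE-Glo after 30 min at RT in BG1Luc4E2 cells given test compounds and 17beta-estradiol for 21.5 h at 37 C; CellTiter-Fluor viability read in the same wells beforehand.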

A short description of test [8]: qHTS assay to identify small molecule antagonists of the estrogen receptor alpha (ER-alpha) signaling pathway using the BG1 cell line - cell viability counter screen (AID 743081).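 Also: compound given together with 17beta-estradiol as the ER stimulus; nearly all actives have a fitted effect of over 45% in size.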 Also: potency is read from the fitted curve at half-maximal effect.
Test [9] concerns the target Aromatase (Homo sapiens) (UniProt P11511). Put plainly: qHTS assay to identify aromatase inhibitors (AID 743083). Also: nearly all actives have a fitted effect of over 55% in size. Also: potency is read from the fitted curve at half-maximal effect.
The nature of test [10]: qHTS assay to identify small molecule antagonists of the estrogen receptor alpha (ER-alpha) signaling pathway - cell viability counter screen (AID 743074; calls by dose curve;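 also: HEK293 cells carrying ER-alpha-UAS-bla reporter stimulated with 17beta-estradiol; nearly all actives have a fitted effect of over 45% in size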).

Calls of active or inactive are those of the source. Unless noted, calls follow the shape of the dose curve; as a rule, active = well fitted curve in the direction sought with a large enough effect in the repeat runs; inconclusive = weak or mixed curves; inactive = no such curve, though single readings can be large; an effect the other way counts as inactive or inconclusive.

Aromatase (Homo sapiens), sequence (P11511 whole entry, looked up): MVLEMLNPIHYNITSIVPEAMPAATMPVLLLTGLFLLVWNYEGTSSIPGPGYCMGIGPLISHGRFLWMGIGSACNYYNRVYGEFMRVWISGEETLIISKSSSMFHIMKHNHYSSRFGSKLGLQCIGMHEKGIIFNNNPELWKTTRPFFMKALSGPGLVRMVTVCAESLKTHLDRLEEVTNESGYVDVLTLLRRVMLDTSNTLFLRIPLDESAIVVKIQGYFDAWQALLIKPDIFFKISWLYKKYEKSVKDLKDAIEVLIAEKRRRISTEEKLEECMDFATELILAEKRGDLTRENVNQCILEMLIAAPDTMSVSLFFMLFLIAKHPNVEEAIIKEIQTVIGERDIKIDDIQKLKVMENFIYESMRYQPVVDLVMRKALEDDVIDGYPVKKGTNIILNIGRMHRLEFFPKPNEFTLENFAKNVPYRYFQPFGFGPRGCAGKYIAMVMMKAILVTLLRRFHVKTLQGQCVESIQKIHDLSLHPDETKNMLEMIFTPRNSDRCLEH
Estrogen receptor (Homo sapiens), sequence (P03372 whole entry, looked up): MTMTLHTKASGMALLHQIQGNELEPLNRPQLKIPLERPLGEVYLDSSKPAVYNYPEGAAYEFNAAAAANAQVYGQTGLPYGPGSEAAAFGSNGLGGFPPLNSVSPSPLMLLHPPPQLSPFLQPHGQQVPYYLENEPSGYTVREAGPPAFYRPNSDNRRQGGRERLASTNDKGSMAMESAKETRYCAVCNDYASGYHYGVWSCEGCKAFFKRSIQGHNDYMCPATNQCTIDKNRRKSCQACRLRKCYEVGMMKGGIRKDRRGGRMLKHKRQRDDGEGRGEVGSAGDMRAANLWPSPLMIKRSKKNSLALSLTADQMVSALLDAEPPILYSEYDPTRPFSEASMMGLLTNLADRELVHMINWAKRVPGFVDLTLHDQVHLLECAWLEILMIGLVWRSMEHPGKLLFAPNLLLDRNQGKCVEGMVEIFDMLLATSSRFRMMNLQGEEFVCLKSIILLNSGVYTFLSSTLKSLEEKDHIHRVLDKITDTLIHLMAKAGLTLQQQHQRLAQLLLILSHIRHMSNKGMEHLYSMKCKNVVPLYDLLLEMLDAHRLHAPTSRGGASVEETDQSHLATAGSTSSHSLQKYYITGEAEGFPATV

Regarding `NC(=O)c1ccc[n+]([C@@H]2O[C@H](COP(=O)([O-])OP(=O)(O)OC[C@H]3O[C@@H](n4cnc5c(N)ncnc54)[C@H](O)[C@@H]3O)[C@@H](O)[C@H]2O)c1`, the Potency entry in [1], in test [2], in [3], in test [4], in test [5] and in [6] was “inactive” throughout. Moreover, the Potency result in [7], in [8] and in test [9] was “inactive” each time.
Consider `O=P(O)(O)OC[C@H]1O[C@](O)(COP(=O)(O)O)[C@@H](O)[C@@H]1O`, for which the Potency entry in test [1], in test [2], in test [3], in test [4], in [10] and in test [7] was “inactive” in each case. Moreover, the Potency result in test [8] and in test [9] was “inactive” each time. In test [6], the Potency was 10.6 µM (active).
As for `CC(=O)OC[C@H]1O[C@@H](O[C@H]2[C@H](O)[C@@H](OC(=O)c3ccccc3C(=O)O)[C@H](O)O[C@@H]2COC(C)=O)[C@H](O)[C@@H](OC(=O)c2ccccc2C(=O)O)[C@@H]1O`, the Potency result in test [1], in [2], in [3], in test [4], in test [5] and in test [6] was “inactive” throughout. The Potency entry in [7], in [8] and in test [9] was “inactive” throughout.
Turning to `CCOC(=O)Nc1ccc2c(c1)N(C(=O)CN(C)C)c1ccccc1CC2`, the Potency in [1] and in test [2] was 48.6 µM (active) throughout. Moreover, the Potency result in test [3] and in test [10] was “inactive” each time.
For the molecule `C[C@@](Cc1ccc(O)c(O)c1)(NN)C(=O)O`, the Potency entry in [1], in test [2], in test [3], in test [4], in [10] and in [5] was “inactive” each time. In addition, the Potency result in [8] and in [9] was “inactive” in each case.
In the case of `CCCCCCCN(CC)CCCC(O)c1ccc(NS(C)(=O)=O)cc1` (stereo unspecified), the Potency in [1] is 23.7 µM (active); in [2], 21.1 µM (active). The Potency entry in [3] and in test [10] was “inactive” each time.
For `NC(=S)N=Nc1ccc(NN=C(N)N)cc1`, the Potency in [1] is 23.7 µM (active); in test [2] it was 26.6 µM (active); in test [8] it was 26.6 µM (active). Besides, the Potency result in test [3], in test [10], in test [5], in [6] and in test [7] was “inactive” each time.
Consider `CN(C)c1ccc(C(=C2C=CC(=[N+](C)C)C=C2)c2c(O)c(S(=O)(=O)[O-])cc3cc(S(=O)(=O)O)ccc23)cc1`, for which the Potency in test [1] was 29.8 µM (active); in test [2], 11.9 µM (active); in test [8], 23.7 µM (active); in test [9], 26.6 µM (active). For the same molecule, the Potency result in [3], in test [4] and in test [5] was “inactive” throughout.
Turning to `c1ccc2c(CCC3CCNCC3)c[nH]c2c1`, the results for the Potency in test [1] and in test [2] were 18.8 µM (active) and 21.1 µM (active), respectively. Besides, the Potency result in test [3], in test [4], in [5], in [6], in [7] and in [8] was “inactive” throughout. Also, the Potency entry in [9] was “inactive”.
For the molecule `Nc1ccn(C[C@@H](CO)OCP(=O)(O)O)c(=O)n1`, the Potency entry in test [1], in [2], in [3], in test [4], in [10] and in [9] was “inactive” in each case.
On to `O=C(NOC[C@H](O)CO)c1ccc(F)c(F)c1Nc1ccc(I)cc1F`, for which the Potency entry in test [1], in test [2], in test [3], in test [4], in [5] and in test [6] was “inactive” in each case. The Potency result in test [7], in test [8] and in test [9] was “inactive” in each case.
On to `CNC[C@@H]1CC[C@@H](N)[C@@H](O[C@H]2[C@H](O)[C@@H](O[C@H]3OC[C@](C)(O)[C@H](NC)[C@H]3O)[C@H](N)C[C@@H]2N)O1`, for which the Potency entry in test [1], in [2], in test [3], in [4], in test [5] and in [6] was “inactive” throughout. The Potency entry in test [7] and in test [9] was “inactive” each time.
Turning to `NC(Cc1ccccc1)C(=O)O` (stereo unspecified), the Potency entry in [1], in test [2], in test [3], in test [4], in [10] and in test [5] was “inactive” throughout. In addition, the Potency entry in test [7], in test [8] and in test [9] was “inactive” throughout.
For `CC[C@@]1(O)C(=O)OCc2c1cc1n(c2=O)Cc2cc3c([N+](=O)[O-])cccc3nc2-1`, the Potency in [1] was 2.37 µM (active); in [2], 0.473 µM (active); in test [4], 4.77 µM [inconclusive] (active); in test [7] it was 0.266 µM (active); in [9], 0.596 µM (active). The Potency result in test [3], in test [10] and in test [5] was “inactive” throughout.
Regarding `CN[C@H]1CCc2cc(OC)c(OC)c(OC)c2-c2ccc(OC)c(=O)cc21`, the figures for the Potency in test [1], in [2] and in test [7] were 0.119 µM (active), 0.0841 µM (active) and 0.0841 µM (active), respectively. Further, the Potency entry in [3], in test [4], in [6], in [8] and in test [9] was “inactive” throughout.
Take `O=S(=O)(O)c1cc(O)c2c(N=Nc3ccc(Nc4ccccc4)c4c(S(=O)(=O)O)cccc34)cc(S(=O)(=O)O)cc2c1`: the Potency in [1] is 26.6 µM (active); in test [2], 23.7 µM (active); in test [8], 15 µM (active); in test [9], 23.7 µM (active). The Potency result in test [3], in [4], in test [10] and in test [5] was “inactive” each time.
As for `Cc1ccc(/C(=C\CN2CCCC2)c2cccc(/C=C/C(=O)O)n2)cc1`, the Potency result in [1], in test [2], in [3], in test [10] and in test [8] was “inactive” throughout.
In the case of `C[C@]12CC[C@@H]3c4ccc(O)cc4CC[C@H]3[C@@H]1CC[C@@H]2OP(=O)(O)O`, the Potency entry in test [1], in test [2], in [3], in test [10], in [7] and in [8] was “inactive” each time. For the same molecule, the Potency entry in test [9] was “inactive”. Also, the Potency in [5] is 0.0013 µM [inconclusive] (active); in test [6] it was 0.0021 µM (active).
For the molecule `CC(=O)N[C@@H](CC(=O)N[C@@H](CCC(=O)O)C(=O)O)C(=O)O`, the Potency entry in test [1], in [2], in test [3], in [10], in test [5] and in test [6] was “inactive” in each case. Further, the Potency entry in test [7], in test [8] and in [9] was “inactive” each time.
